Data from PubChem BioAssay (NCATS).
Where “and” joins values, the source holds several entries; their conditions need not be identical. Equal values may be shown once. Inconclusive results are not listed. Calls of active or inactive are those of the source. Unless noted, calls come from the whole dose curve.

Key:
[1] = target: Estrogen receptor (Homo sapiens) (UniProt P03372); experiment: qHTS assay for small molecule antagonists of estrogen receptor alpha signaling (AID 588513; active = well fitted curve in the direction sought with a large enough effect in the signal ratio, with a control signal flat, not every such curve was filed as active; the % refers to the signal ratio; note: % is set by controls: 0 for no effect and ±100 for the full control effect)
How it was run: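 ER-alpha-UAS-bla GripTite HEK 293 cells in 2% charcoal/dextran-treated FBS medium; compounds titrated (1:2, duplicate), then stimulated with 0.5 nM 17-beta-estradiol for 18 h at 37C. CCF4 beta-lactamase fluorescence; Hill-fit IC50 and efficacy.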

[2] = target: Estrogen receptor (Homo sapiens) (UniProt P03372); experiment: qHTS assay for small molecule agonists of estrogen receptor alpha signaling (AID 588514); note: nearly all actives have a fitted effect of over 70% in size; note: potency is the fitted concentration of half-maximal effect;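 for activation: 0% = vehicle only and 100% = reference agonist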
How it was run: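 ER-alpha-UAS-bla GripTite HEK293 cells, 5000/well in 2% charcoal/dextran-stripped FBS medium, treated with compound titrations 18 h at 37 C. CCF4 beta-lactamase read by fluorescence after 2 h RT; normalised to 20 nM 17-beta-estradiol (100%) and DMSO (0%), Hill fit for EC50 and efficacy.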

[3] = target: Vitamin D3 receptor (Homo sapiens) (UniProt P11473); experiment: qHTS assay for small molecule antagonists of vitamin D receptor signaling (AID 588541);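 note: receptor activated by calcitriol during compound treatment; series mostly up to about 77 µM; % is set by controls: 0 for no effect and ±100 for the full control effect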
How it was run: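 Antagonist-mode beta-lactamase reporter assay: HEK293T VDR-UAS-bla cells were exposed to titrated compound alongside 1-alpha,25-dihydroxyvitamin D3 at 3 nM final for 16 h. Values were normalized to the 50 nM agonist control and DMSO basal, with IC50 and efficacy from Hill equation fits.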

[4] = target: Vitamin D3 receptor (Homo sapiens) (UniProt P11473); experiment: qHTS assay for small molecule agonists of vitamin D receptor signaling (AID 588543);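 note: 0% = DMSO basal and 100% = reference agonist control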
How it was run: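 VDR-UAS-bla HEK293T cells, 2000/well, 2% charcoal-stripped FBS; compound titration 16 h at 37 C; CCF4 beta-lactamase ratio read. Normalized to 50 nM 1-alpha,25-dihydroxyvitamin D3 (100%) and DMSO; Hill fit gives EC50, efficacy.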

[5] = qHTS assay for small molecule agonists of retinoid X receptor alpha signaling (AID 588544); settings: HEK293T RXRa-UAS-bla, beta-lactamase reporter, 18 h; 530 nm emission;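 for activation: 0% = DMSO basal wells and 100% = reference agonist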
[6] = target: Retinoic acid receptor RXR-alpha (Homo sapiens) (UniProt P19793); experiment: as above
[7] = target: Thyroid hormone receptor beta (Homo sapiens) (UniProt P10828); experiment: qHTS assay for small molecule agonists of thyroid hormone receptor beta signaling (AID 588545)
How it was run: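 In this cell-based screen, titrated compounds act on HEK 293 cells held in medium with 2% charcoal/dextran FBS, NEAA and pyruvate for 18 hrs at 37 C. Responses are expressed relative to T3 (10 nM) as 100% and basal DMSO as 0%.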

[8] = qHTS assay for small molecule antagonists of retinoid X receptor alpha signaling (AID 588546; active = well fitted inhibition curve with a large enough effect in the signal ratio, with a control signal flat, not every such curve was filed as active; the % refers to the signal ratio;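 note: cells stimulated with 9-cis-retinoic acid as agonist; % is set by controls: 0 for no effect and ±100 for the full control effect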); settings: HEK293T RXRa-UAS-bla, beta-lactamase ratio, antagonist mode; measured here: W530 green channel, cytotoxicity proxy
How it was run: (§1)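 Beta-lactamase reporter inhibition, read as CCF4 fluorescence ratio (ex 405, em 460/530 nm) after 2 h at RT. HEK293T UAS-bla cells, 2500/well, were stimulated with 9-cis-RA at 500 or 100 nM final alongside test compound for 18 h at 37 C.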

[9] = target: Retinoic acid receptor RXR-alpha (Homo sapiens) (UniProt P19793); experiment: as above; settings: HEK293T RXRa-UAS-bla, beta-lactamase ratio, antagonist mode
How it was run: as §1

[10] = target: Thyroid hormone receptor beta (Homo sapiens) (UniProt P10828); experiment: qHTS assay for small molecule antagonists of thyroid hormone receptor beta signaling (AID 588547; active = well fitted inhibition curve with a large enough effect in the signal ratio, with a control signal flat, not every such curve was filed as active; the % refers to the signal ratio;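 note: cells stimulated with 0.4 nM T3 agonist during compound exposure; series mostly up to about 77 µM; % is set by controls: 0 for no effect and ±100 for the full control effect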); settings: TR-UAS-bla HEK293, beta-lactamase ratio, antagonist mode, 18 h
How it was run: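 Inhibition of T3-driven (0.4nM final) beta-lactamase reporter activity was measured over 0.59 nM to 92 uM compound after 18 h at 37 C. The cells were GripTite HEK293 TR-UAS-bla in charcoal/dextran-stripped serum, with CCF4 ratio read-out and IC50 from Hill fits.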

[11] = qHTS assay for small molecule activators of the nuclear factor-kappa B (NF-kB) signaling pathway (AID 651749; active = well fitted activation curve with a large enough effect in the signal ratio; the % refers to the signal ratio; note: series mostly up to about 77 µM; % of control where 0% means no effect); settings: NF-kB-bla ME-180 cells, beta-lactamase FRET ratio, 16 h; activation: stronger effect = higher value
How it was run: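 Readout: beta-lactamase reporter driven by an NF-kB response element, detected fluorescently as loss of FRET. Cells were the ME-180 line, treated 16 hr at 37C with pin-transferred compound.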

[12] = qHTS assay for environmental chemicals that activate the Aryl hydrocarbon Receptor (AhR) signaling pathway (AID 651777; active = well fitted curve in the direction sought with a large enough effect; an effect the other way counts as inactive or inconclusive; note: % of control where 0% means no effect; nearly all actives have a fitted effect of over 15% in size); settings: 1A2-DRE human hepatoma cells, luciferase, 24 h; activation: stronger effect = higher value
How it was run: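 Luminescence (One-Glo, 30 min, room temperature) reports AhR-driven luciferase in stably transfected human hepatoma cells bearing DRE and CYP1A2 promoter. Cells (1,200/well) were treated with compound for 24 hr at 37 C in qHTS format.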

[13] = target: Peroxisome proliferator-activated receptor alpha (Homo sapiens) (UniProt Q07869); experiment: qHTS assay for small molecule agonists of the peroxisome proliferator-activated receptor alpha (PPARalpha) signaling pathway (AID 651778; active = well fitted curve in the direction sought with a large enough effect; an effect the other way counts as inactive or inconclusive; note: % of control where 0% means no effect); settings: PathHunter PPARalpha complementation, chemiluminescence, 6 h; max response: stronger effect = higher value
How it was run: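 Chemiluminescence from complemented enzyme reported PPARalpha activation in cells after 6 hr of compound treatment at 37 C. The detection reagent was incubated for 60 min at room temperature, and compounds were scored as agonists.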

[14] = qHTS assay for small molecule agonists of the antioxidant response element (ARE) signaling pathway measured by Nrf2-dependant transcriptional activity (AID 720636; active = well fitted curve in the direction sought with a large enough effect in the repeat runs; an effect the other way counts as inactive or inconclusive; note: % of control where 0% means no effect)
How it was run: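 Nrf2-dependent transcription read as ONE-Glo luciferase signal from ARE-luc HepG2 reporter cells after 16 hr compound treatment at 37 C, 5% CO2, in assay medium with 1% dialyzed FBS.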

[15] = qHTS assay for small molecule agonists of the antioxidant response element (ARE) signaling pathway measured by Nrf2-dependant transcriptional activity - cell viability counter screen (AID 720653; active = well fitted curve in the direction sought with a large enough effect in the repeat runs; an effect the other way counts as inactive or inconclusive; note: % is set by controls: 0 for no effect and ±100 for the full control effect); settings: ARE-bla HepG2 viability, CellTiter-Glo ATP luminescence, 16 h; max response: stronger effect = lower value
How it was run: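 Cytotoxicity counter screen: intracellular ATP quantified by CellTiter-Glo luminescence in the same ARE-bla HepG2 plates, after 16 h compound exposure and a 2 h beta-lactamase substrate step.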

[16] = qHTS assay for cell viability of the p53RE-bla HCT-116 cell line (AID 743292; active = well fitted curve in the direction sought with a large enough effect; an effect the other way counts as inactive or inconclusive; note: % is set by controls: 0 for no effect and ±100 for the full control effect; nearly all actives have a fitted effect of over 55% in size)
How it was run: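 ATP-based luminescent viability (CellTiter-Glo, 30 min RT) after 16 h compound treatment at 37 C of p53RE-bla HCT-116 cells, seeded at 4,000 cells/well and rested 5 h before dosing.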

[17] = qHTS assay for small molecule antagonists of peroxisome proliferator-activated receptor delta signaling (AID 588535); settings: HEK293T PPARd-UAS-bla, beta-lactamase FRET ratio, 18 h; 460 nm channel;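 note: cells co-treated with a PPAR-delta agonist as stimulator during compound exposure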
How it was run: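 HEK293T PPAR-delta-UAS-bla cells, 4000/well, 2% charcoal/dextran FBS; 5 h 37 C; cpd titration; 18 h 37 C; CCF4 2 h RT; FI 460/530 nm; Hill fit → IC50, efficacy.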

[18] = qHTS assay for cell viability of HEK293 cells (AID 743288; active = well fitted curve in the direction sought with a large enough effect; an effect the other way counts as inactive or inconclusive; note: % is set by controls: 0 for no effect and ±100 for the full control effect; nearly all actives have a fitted effect of over 50% in size); settings: ATP luminescence (CellTiter-Glo), 18 h; max response: stronger effect = lower value
How it was run: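 Parental HEK293 cells, 2,000 per well, preincubated at least 5 h at 37 C, then exposed to compounds in DMSO for 18 h at 37 C. Viability by CellTiter-Glo ATP luminescence after 30 min at room temperature.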

[19] = qHTS assay for small molecule activators of the human pregnane X receptor (PXR) signaling pathway (AID 720659; call rule not given here; note: 0% is about no effect)
[20] = target: Nuclear receptor subfamily 1 group I member 2 (Rattus norvegicus) (UniProt Q9R1A7); experiment: qHTS assay for small molecule activators of the rat pregnane X receptor (rPXR) signaling pathway (AID 651751; call rule not given here; note: 0% is about no effect); settings: rPXR reporter cells, luciferase (One-Glo), 24 h
Chain of Nuclear receptor subfamily 1 group I member 2 (Rattus norvegicus) (Q9R1A7 whole entry, looked up): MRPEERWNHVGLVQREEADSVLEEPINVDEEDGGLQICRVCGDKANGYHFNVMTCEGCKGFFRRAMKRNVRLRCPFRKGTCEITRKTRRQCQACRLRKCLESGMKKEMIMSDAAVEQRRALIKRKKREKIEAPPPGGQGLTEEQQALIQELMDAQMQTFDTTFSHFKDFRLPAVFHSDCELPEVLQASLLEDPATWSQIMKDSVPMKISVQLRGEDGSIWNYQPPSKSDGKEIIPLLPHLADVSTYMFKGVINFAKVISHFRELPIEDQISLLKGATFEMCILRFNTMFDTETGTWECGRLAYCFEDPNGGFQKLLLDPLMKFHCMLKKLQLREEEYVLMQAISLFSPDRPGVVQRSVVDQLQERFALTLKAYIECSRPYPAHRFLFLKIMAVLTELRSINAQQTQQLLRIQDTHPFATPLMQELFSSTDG

Chain of Vitamin D3 receptor (Homo sapiens) (P11473 whole entry, looked up): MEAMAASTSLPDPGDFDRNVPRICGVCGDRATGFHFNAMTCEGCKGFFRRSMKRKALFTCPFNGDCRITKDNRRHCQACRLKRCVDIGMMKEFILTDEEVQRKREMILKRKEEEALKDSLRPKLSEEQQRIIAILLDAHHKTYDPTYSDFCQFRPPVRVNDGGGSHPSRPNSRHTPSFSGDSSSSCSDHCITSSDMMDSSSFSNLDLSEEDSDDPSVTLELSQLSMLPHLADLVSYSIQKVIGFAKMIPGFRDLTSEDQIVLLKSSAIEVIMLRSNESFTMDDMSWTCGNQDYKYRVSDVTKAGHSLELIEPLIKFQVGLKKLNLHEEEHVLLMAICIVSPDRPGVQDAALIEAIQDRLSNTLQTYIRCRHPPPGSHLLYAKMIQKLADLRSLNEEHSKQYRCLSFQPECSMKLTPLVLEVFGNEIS
Chain of Retinoic acid receptor RXR-alpha (Homo sapiens) (P19793 whole entry, looked up): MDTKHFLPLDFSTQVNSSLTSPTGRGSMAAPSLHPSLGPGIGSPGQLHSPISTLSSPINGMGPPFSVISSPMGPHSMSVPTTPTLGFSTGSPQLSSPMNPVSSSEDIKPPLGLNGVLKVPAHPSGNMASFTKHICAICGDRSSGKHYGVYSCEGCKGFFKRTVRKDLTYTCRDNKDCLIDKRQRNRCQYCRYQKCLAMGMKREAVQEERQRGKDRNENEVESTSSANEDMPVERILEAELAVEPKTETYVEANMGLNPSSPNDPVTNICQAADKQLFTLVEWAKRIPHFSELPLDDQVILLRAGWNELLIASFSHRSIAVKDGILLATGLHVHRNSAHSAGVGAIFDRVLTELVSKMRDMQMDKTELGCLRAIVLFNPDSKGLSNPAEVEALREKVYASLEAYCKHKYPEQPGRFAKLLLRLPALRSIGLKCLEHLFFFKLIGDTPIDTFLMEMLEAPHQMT
Chain of Thyroid hormone receptor beta (Homo sapiens) (P10828 whole entry, looked up): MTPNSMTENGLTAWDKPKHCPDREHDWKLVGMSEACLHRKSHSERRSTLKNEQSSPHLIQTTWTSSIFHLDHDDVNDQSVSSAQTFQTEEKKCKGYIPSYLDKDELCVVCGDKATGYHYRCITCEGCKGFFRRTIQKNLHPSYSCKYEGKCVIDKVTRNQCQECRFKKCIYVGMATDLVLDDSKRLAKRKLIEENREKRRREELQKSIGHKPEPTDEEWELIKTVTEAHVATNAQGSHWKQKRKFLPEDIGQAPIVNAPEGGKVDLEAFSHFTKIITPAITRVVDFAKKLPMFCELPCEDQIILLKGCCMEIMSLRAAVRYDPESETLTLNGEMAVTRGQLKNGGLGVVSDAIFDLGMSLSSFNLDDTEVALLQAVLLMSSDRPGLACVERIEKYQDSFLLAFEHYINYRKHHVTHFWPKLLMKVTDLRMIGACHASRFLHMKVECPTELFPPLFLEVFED
Chain of Peroxisome proliferator-activated receptor alpha (Homo sapiens) (Q07869 whole entry, looked up): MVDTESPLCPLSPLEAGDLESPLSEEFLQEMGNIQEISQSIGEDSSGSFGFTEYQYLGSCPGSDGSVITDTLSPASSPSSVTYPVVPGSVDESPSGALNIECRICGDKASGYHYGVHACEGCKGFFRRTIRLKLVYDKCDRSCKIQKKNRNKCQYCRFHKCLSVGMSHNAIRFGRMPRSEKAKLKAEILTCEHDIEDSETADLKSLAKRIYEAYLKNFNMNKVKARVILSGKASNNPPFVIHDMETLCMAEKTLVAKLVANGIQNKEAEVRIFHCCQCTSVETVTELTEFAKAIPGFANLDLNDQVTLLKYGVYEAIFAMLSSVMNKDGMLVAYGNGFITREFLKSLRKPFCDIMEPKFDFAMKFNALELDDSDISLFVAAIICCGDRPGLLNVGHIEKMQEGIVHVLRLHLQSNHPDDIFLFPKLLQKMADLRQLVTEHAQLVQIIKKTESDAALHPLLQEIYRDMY
Chain of Estrogen receptor (Homo sapiens) (P03372 whole entry, looked up): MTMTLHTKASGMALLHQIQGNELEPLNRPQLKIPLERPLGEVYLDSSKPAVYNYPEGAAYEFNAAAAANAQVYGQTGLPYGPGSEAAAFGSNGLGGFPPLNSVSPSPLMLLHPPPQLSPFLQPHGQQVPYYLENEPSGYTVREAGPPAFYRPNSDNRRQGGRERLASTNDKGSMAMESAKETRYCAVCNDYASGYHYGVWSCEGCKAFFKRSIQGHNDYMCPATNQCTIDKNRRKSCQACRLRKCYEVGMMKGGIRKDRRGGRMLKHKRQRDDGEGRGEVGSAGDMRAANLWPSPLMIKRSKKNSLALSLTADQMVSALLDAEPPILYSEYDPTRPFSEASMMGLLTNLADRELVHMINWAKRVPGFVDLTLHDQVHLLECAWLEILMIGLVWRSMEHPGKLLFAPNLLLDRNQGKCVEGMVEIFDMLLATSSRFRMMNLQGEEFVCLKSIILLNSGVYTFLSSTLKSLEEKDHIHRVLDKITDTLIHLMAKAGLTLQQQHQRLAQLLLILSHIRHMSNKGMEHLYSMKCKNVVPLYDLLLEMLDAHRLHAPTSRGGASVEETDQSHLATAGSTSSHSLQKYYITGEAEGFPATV

Compound: CCCCCCCCCCO
- Potency [1]: inactive
- Potency [2]: inactive
- Potency [3]: inactive
- outcome [4]: inactive
- max response [5]: -3.16% and -6.7%
- Potency [6]: inactive
- Potency [7]: inactive
- max response [8]: -1.67% and -3.39%
- max response [9]: 6.68% (inactive) and -9.14% (inactive)
- activity change % (negative = inhibition) [10]: 16.6% (inactive) and -15.4% (inactive)
- activation [11]: -0.272% (inactive) and -0.916% (inactive)
- activation [12]: -1.2% (inactive) and 0.559% (inactive)
- max response [13]: -0.236% (inactive) and 5.87% (inactive)
- Potency [14]: inactive
- max response [15]: -7.77% (inactive) and 2.22% (inactive)
- Potency [16]: inactive

Compound: c1ccc(-c2ccc(-c3ccccc3)cc2)cc1
- Potency [1]: inactive
- Potency [2]: inactive
- max response [17]: -0.983%
- Potency [3]: inactive
- outcome [4]: inactive
- Potency [7]: inactive
- max response [8]: -5.51%
- max response [9]: 1.88% (inactive)
- activity change % (negative = inhibition) [10]: 2.31% (inactive)
- activation [11]: 0.439% (inactive)
- activation [12]: 6.5% (inactive)
- max response [13]: -0.186% (inactive)
- max response [15]: -5.82% (inactive)
- max response [18]: -2.69% (inactive)
- Potency [16]: inactive
- outcome [19]: inactive

Compound: CCCCCCCCCCCC(=O)N(C)CC(=O)O
- Potency [1]: inactive
- Potency [2]: inactive
- max response [5]: 21.8%
- Potency [6]: inactive
- Potency [7]: inactive
- max response [8]: 7.91%
- max response [9]: 6.82% (inactive)
- activity change % (negative = inhibition) [10]: 5.42% (inactive)
- activation [12]: 0.0412% (inactive)
- max response [18]: -6.6% (inactive)
- Potency [16]: inactive
- max response [20]: -2.95% (inactive)
- outcome [19]: inactive

Compound: CC/C=C\CCOC(=O)c1ccccc1O
- Potency [1]: inactive
- Potency [2]: 25.1 µM (active)
- max response [17]: -19.1%
- Potency [3]: inactive
- outcome [4]: inactive
- max response [5]: -9.64%
- Potency [6]: inactive
- max response [8]: -7.38%
- max response [9]: 0.792% (inactive)
- activity change % (negative = inhibition) [10]: 0.0454% (inactive)
- activation [11]: -0.397% (inactive)
- activation [12]: 1.45% (inactive)
- max response [13]: 0.589% (inactive)
- Potency [14]: inactive
- max response [18]: 0.746% (inactive)
- Potency [16]: inactive
- max response [20]: 5.21% (inactive)
- outcome [19]: inactive

Compound: C/C(=C\C(C)CC(C)CC(C)C)C1CC(=O)OC1=O (configuration not stated)
- Potency [1]: inactive
- Potency [2]: inactive
- max response [17]: 29.8%
- Potency [3]: inactive
- outcome [4]: inactive
- max response [5]: 7.08%
- Potency [6]: inactive
- Potency [7]: inactive
- max response [8]: -6.65%
- max response [9]: 4.94% (inactive)
- activity change % (negative = inhibition) [10]: 0.311% (inactive)
- activation [11]: -0.74% (inactive)
- activation [12]: 1.33% (inactive)
- Potency [14]: inactive
- max response [18]: -7.26% (inactive)
- Potency [16]: inactive
- max response [20]: 3.67% (inactive)
- outcome [19]: inactive

Compound: CCCCOCCOCCOC(=O)CCCCC(=O)OCCOCCOCCCC
- Potency [1]: inactive
- Potency [2]: inactive
- max response [17]: 22.3%
- Potency [3]: inactive
- outcome [4]: inactive
- max response [5]: -9.1%
- Potency [6]: inactive
- max response [8]: -1.41%
- max response [9]: 5.79% (inactive)
- activity change % (negative = inhibition) [10]: -12.6% (inactive)
- activation [11]: -0.225% (inactive)
- max response [13]: 3.34% (inactive)
- max response [15]: -2.75% (inactive)
- max response [18]: -4.73% (inactive)
- Potency [16]: inactive
- max response [20]: -6.4% (inactive)
